PBM binding z-score data for 39 sequences are collected here from the supplement of paper PMC6555819.

One test concerns PPARg:RXRa 90nM:30nM, anti-RXR (NR concentration 90 nM, RXRa partner concentration 30 nM). Nature of the test: PBM binding z-score (relative to random genomic background probes); higher = stronger binding; sequences stand for … in GC…GCGATTGACAGCGTAGAATGAAGG
The essentials:
(§1)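 Ligand-free nuclear receptor dimers were applied to custom Agilent 4×180K protein-binding microarrays whose double-stranded probes carried direct-repeat seeds, single-nucleotide variants, half-site ablations and random human genomic background sequences in 34-nt variable regions. Incubation lasted 1 h. Binding z-scores were computed against the random background probes from regression-normalized fluorescence.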
In the case of CCTGCTAGGTCATGGTTAGCTAATCTACAGTATG, the PBM binding z-score was found to be 2.06.

AATACAGGGTCACTAGGCCAGTGTAGGTACGAAT came in with a PBM binding z-score of 5.85.

The sequence AGAACGAGGTCAATGAGTTGATAGCACGGGTGGC returned a PBM binding z-score of 5.11.

Regarding TCTAGCAGGCCAGAGGGTCACTCTAGAGGTACGG, the PBM binding z-score is 2.45.

Sequence CCTATTAGTTGACTATAAGGGCAACCGAAGCTCG displayed a PBM binding z-score of -0.284.

As for ATCTCTAGGTAAAGATAGTTCAGTGCATGCAAAT, the PBM binding z-score worked out at 0.225.

CCTCGGCGGACAACAGGAGGTCAGAGCTGCCAGA returned a PBM binding z-score of -0.415.

AGAATGAGGGTAAGATCAGGGAAACAGAATACAT registered a PBM binding z-score of 0.409.

TCTATTTGTTGAAGGGCAACCGACGAGTCCGTTT came in with a PBM binding z-score of 3.24.

In turn, CGTCCAAGGTCAATACTAGGTCAGTGAAAGCATT gave a PBM binding z-score of 3.73.

GCTACTGGGGCATCAGCAGGTTACCATAACTTAA yielded a PBM binding z-score of 1.34.

Take CCTCCAAGGTCAGCAGGTCAGTGAAAGCGACGTG: the PBM binding z-score is 2.93.

The sequence CCGACTGGGGCAGAAAGGTTACCATTCCATCCGG displayed a PBM binding z-score of 2.13.

Take CCTACTTGGTCAAGGTCACACACGCTATAGGTAC: the PBM binding z-score stood at 2.72.

The sequence CCTGCTAGGTGAATGGTCAGCTAAAGCAGCTCGC displayed a PBM binding z-score of 3.81.

In the case of TCTTGTAGATCAAAAGTTAAGAAAGCCGAAGCCT, the PBM binding z-score was 4.55.

Consider CCTTACGGGTCACGCCAGGTTATAGCATCGGAGT, for which the PBM binding z-score turned out to be 4.76.

GCGACTGGGGCAAAGCAGGTTAACATAAGGTTGG showed a PBM binding z-score of 0.614.

For the sequence GCGACTGCGGCAAAGCAGGTTACCATAAGGTTGG, the PBM binding z-score was -0.92.

In turn, TAGCCTAGGTCAGATCGGGCCAATATACGCTATA had a PBM binding z-score of 0.383.

Regarding AGAACGAGGGCACGTTGAGTTGATAGCAGAGTAG, the PBM binding z-score came out at 0.958.

Regarding ACAAGCAGGCCAAGTTTGGGTCACTCAAACAAAG, the PBM binding z-score turned out to be 0.124.

Take ATCTCTAGGTAACAAGTTCAGTGAAAGAGAGGAC: the PBM binding z-score amounted to 1.73.

Consider ACTTACGGGTCATCGAGGTTATAGCACGCGTATA, for which the PBM binding z-score stood at 4.43.

In turn, CCGACTGGGGCAGAAAGGCTACCATACCATCCGG registered a PBM binding z-score of -0.612.

ACTTGCAGGCCAAGTTTGGGTCACTCAAACAAAG displayed a PBM binding z-score of 0.0704.

With AGAACGAGGGCAATGAGTTGTTAGCACGGGTGGC, the PBM binding z-score stood at 0.514.

CCTTACGGGTCAAGGTTATAGGACGGGTGGTACG registered a PBM binding z-score of 3.36.

The sequence CCTTACAGGTCACTCCAGGTTATAGCATCGGAGT returned a PBM binding z-score of 2.79.

As to TCTACTAGGTCAGTTGGTCAGCTAACGAGCTGCC, the PBM binding z-score was 4.08.

TAGCCTAGGTGAGATCGGGCCAGTATACGCTATA: the PBM binding z-score was -0.319.

As to TGTCAAAGTTCAAAGGTAACGGAAGTATCCACAC, the PBM binding z-score was determined as 7.21.

For the sequence TCATAAAGGTAAAGGTGAAAGTCGAACGATATGA, the PBM binding z-score is 5.53.

Regarding ACCGAAAGGTCGAGGTGAGTATAGAGAAAGGGAA, the PBM binding z-score was 2.51.

Take GATACAGGCTCAAGGCCAGAGTACGCGTATTGAT: the PBM binding z-score is -0.0733.

In the case of TCTTGTAGATCAAGCAGGTTAAGACAGCCTGAGT, the PBM binding z-score is 1.76.

Turning to TCGAGTAGGTTACCAATGGAGCATTCAGCTTTCT, the PBM binding z-score worked out at 1.08.

In turn, TTACCAAGGTGCGCTGAGGTCGTTGATCCAACTC registered a PBM binding z-score of 0.0957.

Regarding TAGCCGAGGTCAGATCGGGCCAGTATACGCTATA, the PBM binding z-score turned out to be 2.17.

Another test has as its system PPARg:RXRa DBDmut IVT, anti-RXR (DBD mutation: RXRa K156A/R161A, NR concentration 270 nM, RXRa partner concentration 90 nM). The description is as above. A digest of the protocol: as §1
Regarding CCTGCTAGGTCATGGTTAGCTAATCTACAGTATG, the PBM binding z-score worked out at 4.51.

The sequence AATACAGGGTCACTAGGCCAGTGTAGGTACGAAT had a PBM binding z-score of 4.34.

As to AGAACGAGGTCAATGAGTTGATAGCACGGGTGGC, the PBM binding z-score is 5.59.

Sequence TCTAGCAGGCCAGAGGGTCACTCTAGAGGTACGG showed a PBM binding z-score of 0.721.

Sequence CCTATTAGTTGACTATAAGGGCAACCGAAGCTCG returned a PBM binding z-score of 0.032.

Take ATCTCTAGGTAAAGATAGTTCAGTGCATGCAAAT: the PBM binding z-score amounted to 2.3.

CCTCGGCGGACAACAGGAGGTCAGAGCTGCCAGA gave a PBM binding z-score of -0.701.

On to AGAATGAGGGTAAGATCAGGGAAACAGAATACAT, for which the PBM binding z-score was 2.28.

In turn, TCTATTTGTTGAAGGGCAACCGACGAGTCCGTTT came in with a PBM binding z-score of 2.54.

Sequence CGTCCAAGGTCAATACTAGGTCAGTGAAAGCATT displayed a PBM binding z-score of 3.77.

GCTACTGGGGCATCAGCAGGTTACCATAACTTAA displayed a PBM binding z-score of 5.96.

Turning to CCTCCAAGGTCAGCAGGTCAGTGAAAGCGACGTG, the PBM binding z-score was 2.44.

CCGACTGGGGCAGAAAGGTTACCATTCCATCCGG gave a PBM binding z-score of 1.94.

Take CCTACTTGGTCAAGGTCACACACGCTATAGGTAC: the PBM binding z-score was 2.5.

CCTGCTAGGTGAATGGTCAGCTAAAGCAGCTCGC: the PBM binding z-score worked out at 3.48.

In turn, TCTTGTAGATCAAAAGTTAAGAAAGCCGAAGCCT yielded a PBM binding z-score of 1.79.

The sequence CCTTACGGGTCACGCCAGGTTATAGCATCGGAGT returned a PBM binding z-score of 3.85.

In the case of GCGACTGGGGCAAAGCAGGTTAACATAAGGTTGG, the PBM binding z-score turned out to be 4.62.

GCGACTGCGGCAAAGCAGGTTACCATAAGGTTGG gave a PBM binding z-score of -0.386.

TAGCCTAGGTCAGATCGGGCCAATATACGCTATA yielded a PBM binding z-score of 0.525.

The sequence AGAACGAGGGCACGTTGAGTTGATAGCAGAGTAG yielded a PBM binding z-score of 3.79.

In turn, ACAAGCAGGCCAAGTTTGGGTCACTCAAACAAAG showed a PBM binding z-score of 0.823.

For ATCTCTAGGTAACAAGTTCAGTGAAAGAGAGGAC, the PBM binding z-score is 3.46.

For the sequence ACTTACGGGTCATCGAGGTTATAGCACGCGTATA, the PBM binding z-score came to 2.89.

CCGACTGGGGCAGAAAGGCTACCATACCATCCGG: the PBM binding z-score is 0.897.

The sequence ACTTGCAGGCCAAGTTTGGGTCACTCAAACAAAG registered a PBM binding z-score of 2.37.

On to AGAACGAGGGCAATGAGTTGTTAGCACGGGTGGC, for which the PBM binding z-score came to 3.51.

Take CCTTACGGGTCAAGGTTATAGGACGGGTGGTACG: the PBM binding z-score was determined as 1.92.

As to CCTTACAGGTCACTCCAGGTTATAGCATCGGAGT, the PBM binding z-score came out at 4.37.

On to TCTACTAGGTCAGTTGGTCAGCTAACGAGCTGCC, for which the PBM binding z-score was 6.44.

As to TAGCCTAGGTGAGATCGGGCCAGTATACGCTATA, the PBM binding z-score is 0.128.

In turn, TGTCAAAGTTCAAAGGTAACGGAAGTATCCACAC registered a PBM binding z-score of 0.604.

The sequence TCATAAAGGTAAAGGTGAAAGTCGAACGATATGA showed a PBM binding z-score of 2.88.

Consider ACCGAAAGGTCGAGGTGAGTATAGAGAAAGGGAA, for which the PBM binding z-score came to 0.771.

As to GATACAGGCTCAAGGCCAGAGTACGCGTATTGAT, the PBM binding z-score was -0.731.

TCTTGTAGATCAAGCAGGTTAAGACAGCCTGAGT displayed a PBM binding z-score of 1.59.

Sequence TCGAGTAGGTTACCAATGGAGCATTCAGCTTTCT gave a PBM binding z-score of 3.08.

Regarding TTACCAAGGTGCGCTGAGGTCGTTGATCCAACTC, the PBM binding z-score is -0.264.

In turn, TAGCCGAGGTCAGATCGGGCCAGTATACGCTATA registered a PBM binding z-score of 0.468.
